Consider five compounds from PubChem BioAssay.

Molecules are shown by their SMILES. Activity calls are given as the source filed them.

The nature of test [1]: small molecules captured by biotinylated probe aFSTL3 – biochemical, small-molecule microarray, fluorescence 635/667, stem cell growth factor project, primary screen (AID 1064).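 Also: measures binding of the biotinylated anti-FSTL3 antibody to printed compounds.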 The conditions noted are these: higher = more signal.
Test [2] is described as follows: binders from COS7 lysate, DM2A8 probe, primary screen, torsin A project, cell lysate, small-molecule microarray, fluorescence 635/667 (AID 1065). Particulars: higher = more signal, COS7 lysate expressing mutant human TOR1A.
Test [3] in a line: small molecules captured by biotinylated probe aFGF2 – biochemical, small-molecule microarray, fluorescence 635/667, stem cell growth factor project, primary screen (AID 1067).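 Also: measures binding of biotinylated aFGF2 protein to printed compounds on slides; z-score merges feature fluorescence and signal-to-noise across triplicate slides.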 Particulars: higher = more signal.
Test [4] is described as follows: small molecules captured by biotinylated probe aFGF10 – biochemical, small-molecule microarray, fluorescence 635/667, stem cell growth factor project, primary screen (AID 1071).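 Also: score merges 667 nm spot intensity and signal to noise from triplicate slides.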 Particulars: higher = more signal.
For test [5], the target named is Neurogenic locus notch homolog protein 2 (Homo sapiens) (UniProt Q04721). Put plainly: small molecules binding Notch2 protein – biochemical, small-molecule microarray, 635 nm fluorescence, stem cell growth factors, primary screen (AID 1073). The conditions noted are these: higher = more signal.
Neurogenic locus notch homolog protein 2 (Homo sapiens), sequence (Q04721 whole entry, looked up, canonical isoform): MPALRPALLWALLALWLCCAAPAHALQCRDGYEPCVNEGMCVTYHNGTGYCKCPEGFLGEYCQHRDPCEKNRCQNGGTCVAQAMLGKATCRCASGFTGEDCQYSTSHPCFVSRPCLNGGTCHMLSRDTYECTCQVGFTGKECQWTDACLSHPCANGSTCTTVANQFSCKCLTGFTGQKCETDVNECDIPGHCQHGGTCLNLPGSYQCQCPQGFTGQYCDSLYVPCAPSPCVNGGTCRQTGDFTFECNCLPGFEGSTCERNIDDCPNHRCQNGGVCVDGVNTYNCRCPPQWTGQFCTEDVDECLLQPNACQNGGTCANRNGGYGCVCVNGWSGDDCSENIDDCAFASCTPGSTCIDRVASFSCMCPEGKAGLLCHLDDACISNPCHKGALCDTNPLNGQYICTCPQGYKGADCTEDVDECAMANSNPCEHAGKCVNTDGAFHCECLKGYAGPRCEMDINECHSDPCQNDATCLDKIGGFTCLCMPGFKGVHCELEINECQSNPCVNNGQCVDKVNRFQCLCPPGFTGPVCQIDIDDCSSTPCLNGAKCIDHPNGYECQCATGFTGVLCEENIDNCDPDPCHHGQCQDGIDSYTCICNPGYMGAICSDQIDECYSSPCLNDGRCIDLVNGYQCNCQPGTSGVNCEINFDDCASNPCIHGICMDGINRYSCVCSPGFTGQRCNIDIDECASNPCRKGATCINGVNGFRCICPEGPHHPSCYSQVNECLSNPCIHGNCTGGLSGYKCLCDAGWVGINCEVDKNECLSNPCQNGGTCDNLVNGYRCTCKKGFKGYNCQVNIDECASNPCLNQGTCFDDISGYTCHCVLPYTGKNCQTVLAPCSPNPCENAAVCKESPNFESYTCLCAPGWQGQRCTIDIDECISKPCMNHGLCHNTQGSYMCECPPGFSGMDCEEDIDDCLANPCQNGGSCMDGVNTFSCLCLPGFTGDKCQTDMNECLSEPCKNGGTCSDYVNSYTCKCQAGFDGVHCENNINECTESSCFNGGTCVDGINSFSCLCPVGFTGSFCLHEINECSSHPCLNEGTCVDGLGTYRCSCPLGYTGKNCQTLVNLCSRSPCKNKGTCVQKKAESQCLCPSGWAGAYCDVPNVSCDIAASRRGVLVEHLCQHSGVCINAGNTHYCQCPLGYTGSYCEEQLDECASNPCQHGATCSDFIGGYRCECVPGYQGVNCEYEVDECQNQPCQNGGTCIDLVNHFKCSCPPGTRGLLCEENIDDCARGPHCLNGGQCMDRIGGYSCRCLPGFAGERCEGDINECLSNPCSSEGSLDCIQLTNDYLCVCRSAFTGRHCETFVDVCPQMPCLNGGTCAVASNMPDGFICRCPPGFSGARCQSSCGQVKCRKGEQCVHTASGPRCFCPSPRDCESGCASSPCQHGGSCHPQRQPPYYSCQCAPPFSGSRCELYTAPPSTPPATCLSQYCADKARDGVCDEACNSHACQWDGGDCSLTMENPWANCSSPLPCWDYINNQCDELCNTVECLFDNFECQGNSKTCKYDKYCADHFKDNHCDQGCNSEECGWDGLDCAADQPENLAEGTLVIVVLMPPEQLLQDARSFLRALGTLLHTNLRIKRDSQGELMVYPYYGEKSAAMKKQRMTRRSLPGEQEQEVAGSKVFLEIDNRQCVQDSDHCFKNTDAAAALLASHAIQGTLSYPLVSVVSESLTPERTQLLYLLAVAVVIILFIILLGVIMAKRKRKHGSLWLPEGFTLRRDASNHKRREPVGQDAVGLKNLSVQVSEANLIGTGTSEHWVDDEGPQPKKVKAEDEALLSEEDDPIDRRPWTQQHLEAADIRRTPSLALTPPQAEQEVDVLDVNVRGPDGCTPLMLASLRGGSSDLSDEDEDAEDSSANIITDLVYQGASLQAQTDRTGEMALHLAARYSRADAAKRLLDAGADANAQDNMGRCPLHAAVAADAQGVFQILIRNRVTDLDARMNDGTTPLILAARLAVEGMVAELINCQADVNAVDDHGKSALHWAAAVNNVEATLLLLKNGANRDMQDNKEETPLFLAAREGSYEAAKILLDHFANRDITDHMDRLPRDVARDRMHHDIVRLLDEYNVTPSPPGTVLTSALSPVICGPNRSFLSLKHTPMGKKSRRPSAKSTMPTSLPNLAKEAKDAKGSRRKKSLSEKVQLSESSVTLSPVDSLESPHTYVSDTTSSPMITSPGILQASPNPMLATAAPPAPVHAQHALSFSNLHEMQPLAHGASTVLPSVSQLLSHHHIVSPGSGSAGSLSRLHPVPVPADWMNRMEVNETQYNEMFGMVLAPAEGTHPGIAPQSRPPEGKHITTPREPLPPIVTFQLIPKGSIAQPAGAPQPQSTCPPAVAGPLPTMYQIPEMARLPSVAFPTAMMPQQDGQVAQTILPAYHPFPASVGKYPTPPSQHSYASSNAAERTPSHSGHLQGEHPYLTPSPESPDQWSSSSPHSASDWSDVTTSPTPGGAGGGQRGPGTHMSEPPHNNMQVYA
The target in test [6] is Pro-neuregulin-1, membrane-bound isoform (Homo sapiens) (UniProt Q02297). Put plainly: small molecules binding neuregulin-1 protein – biochemical, small-molecule microarray, fluorescence 635/667, psychiatric disease protein project, primary screen (AID 1075).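 Also: score combines 667 nm spot fluorescence with signal to noise.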 Particulars: NRG1 binding, 635 nm fluorescence, higher = more signal.
Test [7] deals with Neuregulin-1 EGF-like domain. The test is described as follows: small molecules binding NRG1 EGF domain – biochemical, small-molecule microarray, 635 nm fluorescence, primary screen (AID 1081).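 Also: binding of the protein to compounds printed on small-molecule microarray slides.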 The conditions noted are these: higher = more signal.
Test [8] is described as follows: FRG1 expression reporter modulators in myotubes – cell-based, C2C12 myotubes, firefly/Renilla luciferase, luminescence, FRG1 inhibition for FSHD, primary screen (AID 1084). Particulars: FRG1 promoter luciferase, higher = more signal, called active from +8 up or from −8 down.
Test [9] can be described thus: small molecules captured by biotinylated probe aFST – biochemical, small-molecule microarray, fluorescence 635/667, stem cell growth factor project, primary screen (AID 1086).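 Also: score merges 667 nm fluorescence with signal-to-noise of each printed compound spot.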 Particulars: higher = more signal.
Test [10] can be described thus: binders of probe aHhip on microarray, primary screen, stem cell growth factor project, biochemical, small-molecule microarray, fluorescence 635/667 (AID 1087).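 Also: score merges spot fluorescence at 667nm with spot signal to noise ratio.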 Particulars: higher = more signal.
The test system of test [11] is PRMT1 (protein arginine N-methyltransferase 1). The test is described as follows: small molecules binding arginine methyltransferase PRMT1 – biochemical, small-molecule microarray, 635 nm fluorescence, primary screen (AID 1088).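 Also: binding of Prmt1 protein to compounds spotted on small-molecule microarray slides.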 Particulars: higher = more signal.
Test [12] can be described thus: growth effects on S. cerevisiae YJM789 – YJM789 clinical isolate, OD600, 24 h, basal, primary screen (AID 1089).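 Also: growth of clinical yeast isolate S. cerevisiae YJM 789 seeded 1000 cells per well; test concentration not given here.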 The conditions noted are these: higher = more signal, called active from +8 up or from −8 down.
Test [13] in a line: S. pombe growth modifiers, basal conditions – strain 972, OD600, 24 h, no modulator, primary screen (AID 1090).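 Also: basal condition with compound alone and no growth modifier present; test concentration not given here.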 The conditions noted are these: S. pombe 972 growth, higher = more signal, called active from +8 up or from −8 down.
Test [14] in a line: budding yeast growth modifiers under rapamycin – strain BY4716, OD600, 96 h, primary screen (AID 1091). Also: test concentration not given here. The conditions noted are these: S. cerevisiae BY4716 + rapamycin, higher = more signal, called active from +8 up or from −8 down.
Test [15] addresses Torsin-1A-interacting protein 2 (Homo sapiens) (UniProt Q8NFQ8). Put plainly: small molecules binding lysate-expressed LULL1 – cell lysate, human LULL1 lysate, 635/667 nm fluorescence, primary screen (AID 1092).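 Also: score merges per-feature 667 nm fluorescence with signal-to-noise.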 Particulars: small-molecule microarray, hLULL1 lysate binding, 635 nm fluorescence; higher = more signal.
Test [16] can be described thus: optical density change of DRC41 E. coli – strain DRC41, OD650, 24 h, E. coli filamentation project, primary screen (AID 1093).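 Also: MC1000 strain lacking acrAB efflux and sulA so SOS filamentation is blocked; test concentration not given here.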 The conditions noted are these: E. coli DRC41 growth, higher = more signal, called active from +8 up or from −8 down.
Test [17] can be described thus: probe aLefty2 binding to arrayed compounds – biochemical, biotinylated probe, 635/667 nm fluorescence, primary screen (AID 1094).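 Also: score merges spot fluorescence near 667 nm with spot signal-to-noise ratio.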 Particulars: small-molecule microarray, higher = more signal.
Test [18] has as its system Noggin (protein binding on small-molecule microarray). The test is described as follows: small molecules binding Noggin protein – biochemical, 635/667 nm fluorescence, primary screen (AID 1095).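 Also: score merges 667 nm feature fluorescence with signal to noise over triplicate slides.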 Particulars: 635 nm fluorescence, higher = more signal.
Test [19] concerns the target Neurogenic locus notch homolog protein 3 (Homo sapiens) (UniProt Q9UM47). Put plainly: small molecules binding NOTCH3 protein – biochemical, 635/667 nm fluorescence, primary screen (AID 1096). The conditions noted are these: small-molecule microarray, 635 nm fluorescence, higher = more signal.
The nature of test [20]: probe aEGFR binding to arrayed compounds – biochemical, biotinylated probe, 635/667 nm fluorescence, primary screen (AID 1097).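 Also: probe is a biotinylated anti-EGFR antibody binding compounds printed on slides; score combines fluorescence near 667 nm and signal to noise of each spot.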 The conditions noted are these: small-molecule microarray, higher = more signal.

Neurogenic locus notch homolog protein 3 (Homo sapiens), sequence (Q9UM47 whole entry, looked up): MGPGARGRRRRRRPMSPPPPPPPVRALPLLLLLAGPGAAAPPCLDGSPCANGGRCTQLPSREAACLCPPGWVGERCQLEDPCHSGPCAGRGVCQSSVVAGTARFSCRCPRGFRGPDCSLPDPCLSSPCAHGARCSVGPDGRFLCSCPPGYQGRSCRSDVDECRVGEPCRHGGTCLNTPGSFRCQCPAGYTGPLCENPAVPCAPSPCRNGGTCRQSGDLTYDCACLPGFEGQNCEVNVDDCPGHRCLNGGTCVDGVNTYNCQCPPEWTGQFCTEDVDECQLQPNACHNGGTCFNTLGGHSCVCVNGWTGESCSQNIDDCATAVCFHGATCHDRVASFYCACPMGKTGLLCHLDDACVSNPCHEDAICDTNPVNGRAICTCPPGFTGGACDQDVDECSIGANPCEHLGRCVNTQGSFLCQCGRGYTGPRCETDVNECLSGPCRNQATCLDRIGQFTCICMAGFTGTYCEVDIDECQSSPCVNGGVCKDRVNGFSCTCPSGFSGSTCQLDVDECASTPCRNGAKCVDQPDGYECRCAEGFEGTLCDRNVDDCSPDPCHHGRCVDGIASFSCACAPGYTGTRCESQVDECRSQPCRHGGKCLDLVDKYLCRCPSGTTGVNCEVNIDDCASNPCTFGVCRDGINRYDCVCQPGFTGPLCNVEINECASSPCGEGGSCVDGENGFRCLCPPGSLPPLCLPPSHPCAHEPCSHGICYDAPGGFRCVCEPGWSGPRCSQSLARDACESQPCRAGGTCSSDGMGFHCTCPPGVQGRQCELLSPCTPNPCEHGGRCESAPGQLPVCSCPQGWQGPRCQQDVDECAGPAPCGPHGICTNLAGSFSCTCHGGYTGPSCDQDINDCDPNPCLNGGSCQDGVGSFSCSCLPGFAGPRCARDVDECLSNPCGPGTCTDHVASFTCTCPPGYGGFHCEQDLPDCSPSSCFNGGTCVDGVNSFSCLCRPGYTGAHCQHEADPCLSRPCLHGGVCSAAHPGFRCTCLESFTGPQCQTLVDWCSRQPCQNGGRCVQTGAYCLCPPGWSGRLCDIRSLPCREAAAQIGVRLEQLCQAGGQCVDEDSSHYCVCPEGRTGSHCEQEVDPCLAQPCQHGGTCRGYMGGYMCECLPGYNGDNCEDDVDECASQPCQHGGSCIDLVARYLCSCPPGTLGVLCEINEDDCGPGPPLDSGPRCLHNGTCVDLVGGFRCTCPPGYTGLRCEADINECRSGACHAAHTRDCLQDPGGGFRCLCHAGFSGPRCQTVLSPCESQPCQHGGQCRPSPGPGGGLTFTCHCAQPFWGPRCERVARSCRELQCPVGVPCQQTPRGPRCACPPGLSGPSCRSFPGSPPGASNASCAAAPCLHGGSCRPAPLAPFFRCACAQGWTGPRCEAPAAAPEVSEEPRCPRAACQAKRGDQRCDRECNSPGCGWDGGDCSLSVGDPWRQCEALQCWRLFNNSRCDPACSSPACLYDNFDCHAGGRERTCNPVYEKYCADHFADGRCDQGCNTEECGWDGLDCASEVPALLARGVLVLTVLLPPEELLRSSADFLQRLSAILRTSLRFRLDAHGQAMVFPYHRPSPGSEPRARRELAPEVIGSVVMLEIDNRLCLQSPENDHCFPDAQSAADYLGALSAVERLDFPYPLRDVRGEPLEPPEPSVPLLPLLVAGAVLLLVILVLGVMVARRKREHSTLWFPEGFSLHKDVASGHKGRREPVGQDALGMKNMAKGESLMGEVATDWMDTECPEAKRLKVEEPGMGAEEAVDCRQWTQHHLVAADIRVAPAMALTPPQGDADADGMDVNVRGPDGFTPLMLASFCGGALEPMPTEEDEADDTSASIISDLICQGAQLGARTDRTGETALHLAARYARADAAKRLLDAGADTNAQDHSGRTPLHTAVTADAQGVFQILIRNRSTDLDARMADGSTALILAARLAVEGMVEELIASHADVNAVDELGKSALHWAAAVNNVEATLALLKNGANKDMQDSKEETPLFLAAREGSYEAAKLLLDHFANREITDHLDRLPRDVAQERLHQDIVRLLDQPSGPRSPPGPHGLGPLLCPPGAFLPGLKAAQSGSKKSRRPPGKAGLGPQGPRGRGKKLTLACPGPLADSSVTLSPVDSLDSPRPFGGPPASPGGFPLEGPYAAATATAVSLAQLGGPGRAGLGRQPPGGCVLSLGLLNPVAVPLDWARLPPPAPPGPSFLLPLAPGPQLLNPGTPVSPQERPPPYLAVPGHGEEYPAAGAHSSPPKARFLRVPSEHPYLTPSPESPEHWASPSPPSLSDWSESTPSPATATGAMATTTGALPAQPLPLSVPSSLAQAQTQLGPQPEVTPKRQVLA

Take `CCCC=C(CCC)[C@@H](NC(=O)Oc1ccc(F)cc1)c1ccc(C(=O)OC)cc1`: the composite z-score in test [1] was 0.415; in test [2] it was 0.175; in [3], 0.0883; in [4], 0.48; in [5], 1.52; in test [6], -0.454. The composite z-score in test [7] is 0.482; in test [9], 0.794; in [10], -0.121; in test [11], 0.598; in test [15], 3; in test [17] it was 0.212. The composite z-score in test [18] is -0.149; in [19], 0.775; in test [20] it was 0.601. In addition, the z-score was -3.81 (inactive) in test [8]; 0.876 (inactive) in [12]; 1.99 (inactive) in test [13]; 2.32 (inactive) in test [14]; -0.211 (inactive) in test [16].
As to `COc1ccc(C(=O)Nc2ccc(CN3C(=O)[C@@]4(O[C@@H](CC(=O)N5CCC[C@H]5CO)[C@H]([Si](C)(C)c5ccc(OC)cc5)[C@H]4C)c4ccccc43)cc2)cc1`, the composite z-score was -0.172 in test [1]; 0.195 in test [2]; -0.0202 in test [3]; 0.577 in test [4]; 1.47 in test [5]; 1.3 in test [6]. Besides, the composite z-score in [7] is 1.16; in test [9], 0.543; in [10] it was 0.176; in [11] it was 1.55; in test [15], 2.07; in test [17] it was -0.0134. Besides, the figures for the composite z-score in test [18], in [19] and in test [20] were 1.05, 1.09 and 0.131, respectively. For the same compound, the z-score in test [8] was -4.05 (inactive); in test [12], -0.466 (inactive); in test [13], -0.838 (inactive); in test [14], -0.436 (inactive); in test [16], 0.632 (inactive).
On to `CCOC(=O)C[C@H]1[C@H](OC(=O)Cc2ccc3c(c2)OCO3)[C@@H](NC(=O)c2ccc3ccccc3c2)c2cc(OCCCO)ccc2N1C(=O)c1ccccc1`, for which the composite z-score was -0.397 in [1]; 0.0993 in test [2]; -0.14 in test [3]; 0.284 in test [4]; 0.642 in test [5]; 0.376 in test [6]. The composite z-score was 1.13 in test [7]; 0.254 in [9]; 0.0373 in test [10]; 0.745 in [11]; 1.69 in test [15]; -0.0961 in test [17]. For the same compound, the composite z-score is 0.329 in test [18], 0.742 in test [19] and -0.0225 in test [20]. For the same compound, the z-score was 0.12 (inactive) in test [8]; -0.0607 (inactive) in test [12]; 0.175 (inactive) in test [13]; 0.954 (inactive) in test [14]; 1.35 (inactive) in [16].
In the case of `CC(C)C[C@@H]1NC(=O)[C@H]2C[C@@H](C(=O)NCCCCCCN(C)C)[C@@H](c3ccc(O)cc3)N2C1=O`, the composite z-score in test [1] was -0.0795; in [2], 1.44; in test [3], -0.0366; in [4], 1.16; in test [5], 0.285; in [6] it was 0.717. The composite z-score was determined as 1.48 in test [7]; 0.0151 in [9]; 0.0274 in test [10]; 1.56 in [11]; 3.1 in test [15]; 0.0829 in [17]. The values for the composite z-score in [18], in test [19] and in test [20] were 0.248, 1.14 and 0.122, respectively. Besides, the z-score in test [8] is 3.69 (inactive); in test [12] it was -0.924 (inactive); in test [13], -0.48 (inactive); in test [14], -0.734 (inactive); in test [16], -0.613 (inactive).
On to `CN(C)CCCNC(=O)[C@@]1(c2ccc([N+](=O)[O-])cc2)CC(=O)N(C2CCCCC2)[C@@H]1c1ccc(CO)cc1`, for which the composite z-score is 0.4 in [1]; 0.595 in [2]; -0.0717 in [3]; -0.466 in test [4]; -0.513 in [5]; 1.52 in test [6]. The composite z-score in test [7] is 0.692; in test [9], -0.114; in test [10], 0.0373; in test [11], 1.54; in test [15] it was 1.09; in test [17] it was -0.0259. The values for the composite z-score in test [18], in test [19] and in [20] were 0.0069, 0.444 and -0.0978, respectively. The z-score in [8] is -0.767 (inactive); in test [12] it was 1.78 (inactive); in [13], -8.13 (active); in test [14] it was -1.97 (inactive); in test [16], 0.59 (inactive).
